Results published in PMC5540273 (PLoS ONE, 2017).

Experiments:
Settings in all cases: concentration: 1 μM, replicates: in singlicate; n = 1
[1] = test system: DAPK1
[2] = test system: DAPK2
[3] = test system: DAPK3
[4] = test system: T1, DCAMKL1
T1 construct: gene DCLK1

[5] = test system: T2, DCAMKL2
T2 construct: gene DCLK2

[6] = test system: T3, DCAMKL3
T3 construct: gene DCLK3

[7] = test system: DDR1
[8] = test system: DDR2
[9] = test system: T4, DLK
T4 construct: gene MAP3K12

[10] = test system: T5, DMPK2
T5 construct: gene CDC42BPG
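Note: KINOMEscan kinase panel screen.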

Compound | %Inh [1] | %Inh [2] | %Inh [3] | %Inh [4] | %Inh [5] | %Inh [6] | %Inh [7] | %Inh [8] | %Inh [9] | %Inh [10]
NS(=O)(=O)c1cccc(-c2ccc3ncc(N4CCOCC4)nc3c2)c1 [GSK1535721] | 18% | 12% | 18% | 10% | 0% | 0% | 0% | 23% | 26% | 1%
NS(=O)(=O)CCc1cccc(Nc2nccc(-c3c(-c4cccc(NC(=O)c5c(F)cccc5F)c4)nn4ccccc34)n2)c1 [GSK336735] | 0% | 0% | 0% | 13% | 23% | 15% | 100% | 94.9% | 59% | 100%
CCCCCc1nc2c(N)ncnc2n1CCCCC [SKF-97255] | 0% | 0% | 0% | 23% | 0% | 5% | 0% | 21% | 0% | 0%
Cc1ccc(C(=O)NCC(N)=O)cc1-n1c(C)cc(OCc2ccc(F)cc2F)c(Br)c1=O | 0% | 0% | 15% | 3% | 17% | 19% | 15% | 3% | 0% | 0%
NS(=O)(=O)c1cccc(-c2ccc3nccc(-c4cccc(S(N)(=O)=O)c4)c3c2)c1 [GW867253] | 0% | 0% | 2% | 9% | 0% | 0% | 0% | 23% | 9% | 0%
O=C(NOCC1CC1)c1ccc(F)c(F)c1Nc1ccc(I)cc1Cl | 1% | 0% | 0% | 0% | 0% | 0% | 0% | 0% | 1% | 0%
CC(=O)Nc1ccc(COc2ccc(Nc3ccnc4cc(-c5ccccn5)ccc34)cc2)cc1.Cl [GW440148] | 0% | 0% | 21% | 5% | 0% | 9% | 29% | 0% | 71% | 2%
Cc1cn2c(=O)cc(N3CCOCC3)nc2n1Cc1cccc(Cl)c1Cl [GSK2334006] | 13% | 19% | 22% | 0% | 0% | 0% | 30% | 14% | 21% | 15%
O=c1cc(N2CCOCC2)nc2n(Cc3cccc(Cl)c3Cl)c(C3CC3)nn12 [GSK2358994] | 26% | 12% | 6% | 0% | 7% | 17% | 21% | 0% | 0% | 0%
C[C@@H](Oc1cc(-n2cnc3ccc(NC(=O)NC(C)(C)C)cc32)sc1C(N)=O)c1ccccc1Cl [GSK346294] | 20% | 10% | 19% | 31% | 0% | 0% | 16% | 18% | 33% | 16%
COC(=O)Nc1nc2cc(Oc3ccc(NC(=O)Nc4cc(F)ccc4F)cc3)ccc2[nH]1.Cl [GW701424] | 0% | 0% | 8% | 11% | 0% | 17% | 100% | 99.2% | 0% | 1%
CN1c2ccc(NCc3ccc(F)cc3)cc2-c2c(cnn2C)S1(=O)=O | 3% | 12% | 15% | 16% | 25% | 9% | 0% | 31% | 0% | 0%
O=C(c1ccc(-c2cc(-c3c[nH]nc3-c3ccccn3)ccn2)cc1)N1CCOCC1 [GW812171] | 0% | 0% | 11% | 30% | 0% | 0% | 0% | 30% | 0% | 0%
COc1ccc(Nc2nccc(N3CCC(NC(=O)Nc4cccc(C(C)=O)c4)C3)n2)cc1 (stereo not drawn) [GSK1379731] | 0% | 0% | 0% | 0% | 0% | 0% | 12% | 14% | 0% | 2%
O=c1cc(N2CCOCC2)nc2n(Cc3cccc(F)c3)ccn12 [GSK2297430] | 0% | 0% | 0% | 0% | 0% | 2% | 0% | 1% | 23% | 4%
